Test results from PubChem BioAssay.
Calls of active or inactive are those of the source. The rule behind the calls is not given here.

tested on: Aerobactin synthetase IucA (Klebsiella pneumoniae, hypervirulent); experiment: biochemical IucA inhibition screen of LOPAC library by absorbance (AID 1346212); conditions: IucA enzyme assay, absorbance (OD) readout; hits give low values;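 tested at 8 µM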;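 note: 100% = no compound wells and 0% = no enzyme wells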

| SMILES | remaining activity |
| --- | --- |
| Ic1ccc(N2CCN(Cc3c[nH]c4ncccc34)CC2)cc1 | 115% (inactive) |
| CCCCCCCCCCCCCCCC(=O)OC(CC(=O)O)C[N+](C)(C)C (stereo not given) | 116% (inactive) |
| COc1ccc2c(c1)c(CC(=O)O)c(C)n2C(=O)c1ccccc1 | 111% (inactive) |
| CN1CCc2cccc3c2[C@H]1Cc1ccc(O)c(O)c1-3 | 107% (inactive) |
| CC(C(O)c1ccc(O)cc1)N1CCC(Cc2ccccc2)CC1 (stereo not given) | 105% (inactive) |
| S=C(S)N1CCCC1 | 83.6% (inactive) |
| CN1[C@@H](CC(=O)c2ccccc2)CCC[C@H]1C[C@H](O)c1ccccc1 | 115% (inactive) |
| O=C(O)[C@@H]1C[C@H](C(=O)O)N1 | 109% (inactive) |
| NC/C=C\C(=O)O | 124% (inactive) |
| C[C@H]1O[C@@H](n2cc(F)c(=O)[nH]c2=O)[C@H](O)[C@@H]1O | 98.9% (inactive) |
| CNCCNS(=O)(=O)c1cccc2cnccc12 | 102% (inactive) |
| CC(C)C[C@H](NC(=O)[C@H]1O[C@@H]1C(=O)O)C(=O)NCCCCN=C(N)N | 115% (inactive) |
| Nc1nccc2c1ncn2[C@@H]1O[C@H](CO)[C@@H](O)[C@H]1O | 95.9% (inactive) |
| Cc1cc2c(cc1Cl)N(C(=O)Nc1ccc(Oc3cccnc3C)nc1)CC2 | 103% (inactive) |
| COCCCC/C(=N\OCCN)c1ccc(C(F)(F)F)cc1 | 100% (inactive) |
| COc1ccccc1N1CCN(CCN2C(=O)CC3(CCCC3)CC2=O)CC1 | 117% (inactive) |
| Cc1cc(C)c(NC(=O)C[C@H](CC(=O)O)c2cccc3ccccc23)c(C(=O)N2CCC3(CCCC3)CC2)c1 | 103% (inactive) |
| Nc1nc(Cl)nc2c1ncn2[C@@H]1O[C@H](COP(=O)(O)OP(=O)(O)OP(=O)(O)O)[C@H](O)C1O (stereo not given in full) | 104% (inactive) |
| CC(=O)[C@@]1(O)CC[C@H]2[C@@H]3CCC4=CC(=O)CC[C@]4(C)[C@H]3CC[C@@]21C | 106% (inactive) |
| N#C/C(=C\c1ccc(O)c(O)c1)C(=O)NCCCNC(=O)/C(C#N)=C/c1ccc(O)c(O)c1 | 98.2% (inactive) |

| SMILES | remaining activity |
| --- | --- |
| O=C(O)C1=CCCN(CCON=C(c2ccccc2)c2ccccc2)C1 | 104% (inactive) |
| COC1(C2=NCCN2)COc2ccccc2O1 (stereo not given) | 105% (inactive) |
| CCCCCCCCCCCCCCCCCCNC(=O)OCC(COP(=O)([O-])OCC[n+]1ccsc1)OC (stereo not given) | 126% (inactive) |
| OC[C@H]1O[C@H]([S-])[C@H](O)[C@@H](O)[C@@H]1O.[Au+] | 66.7% (active) |
| O=C(CCNNC(=O)c1ccncc1)NCc1ccccc1 | 115% (inactive) |
| COc1ccccc1CNCCCCCCNCCCCCCCCNCCCCCCNCc1ccccc1OC | 91.3% (inactive) |
| O=C(O)c1cc(=O)cc(C(=O)O)[nH]1 | 122% (inactive) |
| CCCCN1CCC(COC(=O)c2cc(Cl)c(N)c3c2OCCO3)CC1 | 109% (inactive) |
| [Li+] | 102% (inactive) |
| CCCCC#Cc1nc(N)c2ncn([C@@H]3O[C@H](C(=O)NCC)[C@@H](O)[C@H]3O)c2n1 | 96.4% (inactive) |
| CCNC(=O)[C@H]1O[C@@H](n2cnc3c(N)nc(NCCc4ccc(CCC(=O)O)cc4)nc32)C(O)[C@H]1O (stereo not given in full) | 109% (inactive) |
| Cc1nc(N=Nc2ccc(S(=O)(=O)O)cc2S(=O)(=O)O)c(COP(=O)(O)O)c(C=O)c1O | 106% (inactive) |
| COC(=O)[C@@H]1[C@H]2C[C@H]3c4[nH]c5ccccc5c4CCN3C[C@@H]2CC[C@@H]1O | 124% (inactive) |
| O=c1c2ccccc2nc2n1CCc1c-2[nH]c2ccccc12 | 82.9% (inactive) |
| CCC1(O)CC2CN(CCc3c([nH]c4ccccc34)[C@@](C(=O)OC)(c3cc4c(cc3OC)N(C)C3[C@]45CCN4CC=C[C@@](CC)([C@@H](OC(C)=O)[C@]3(O)C(=O)OC)[C@H]45)C2)C1 (stereo not given in full) | 102% (inactive) |
| C[C@@]12C(=O)OC(=O)[C@]1(C)[C@H]1CC[C@@H]2O1 | 118% (inactive) |
| CC(C)(C)[C@]1(O)CCN2C[C@H]3c4ccccc4CCc4cccc(c43)[C@@H]2C1 | 105% (inactive) |
| NC(=O)c1cn(Cc2c(F)cccc2F)nn1 | 117% (inactive) |
| CCCn1c(=O)c2[nH]c(-c3ccc(OCC(=O)NCCN)cc3)nc2n(CCC)c1=O | 109% (inactive) |
| NCCNC(=O)c1ncsc1-c1cccc(F)c1 | 88.1% (inactive) |
